Bioassay records from PubChem BioAssay.
An excerpt weighted towards active compounds, which were near 3.5% of everything screened.
TEAD-YAP inh: TEAD-YAP interaction inhibition; HEK-TIYL cells, TEAD-Gal4/YAP UAS-luciferase luminescence; inhibition, % at 9.12 µM; 640,000 compounds, 1.4% hits; AID 1259422; in the data active = inhibition above about 32%
FBW7 activator: human FBW7 E3 ligase activation, primary screen; Q969H0; 650,000 compounds, 0.13% hits; normalized activity (activation), % at 26.1 µM; AlphaScreen FBW7–phospho-cyclin E peptide binding, activator screen; AID 1259310; in the data active = normalized activity above about 1.9%;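 also: purified mutant Fbw7 with reduced substrate affinity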
MITF primary: human MITF inhibition, primary screen; O75030; AlphaScreen MITF homodimerization, bead proximity signal; inhibition, % at 2.6 µM; 650,000 compounds, 0.91% hits; AID 1259374; in the data active = inhibition above about 50%
GPR151 activ: human GPR151 activation | Q8TDV0 | PathHunter beta-arrestin GPR151 cells, luminescence | activation, % at 11.2 µM | 650,000 compounds, 1% hits; in the data active = activation above about 4.9%
Target sequence (Q8TDV0 whole entry, looked up): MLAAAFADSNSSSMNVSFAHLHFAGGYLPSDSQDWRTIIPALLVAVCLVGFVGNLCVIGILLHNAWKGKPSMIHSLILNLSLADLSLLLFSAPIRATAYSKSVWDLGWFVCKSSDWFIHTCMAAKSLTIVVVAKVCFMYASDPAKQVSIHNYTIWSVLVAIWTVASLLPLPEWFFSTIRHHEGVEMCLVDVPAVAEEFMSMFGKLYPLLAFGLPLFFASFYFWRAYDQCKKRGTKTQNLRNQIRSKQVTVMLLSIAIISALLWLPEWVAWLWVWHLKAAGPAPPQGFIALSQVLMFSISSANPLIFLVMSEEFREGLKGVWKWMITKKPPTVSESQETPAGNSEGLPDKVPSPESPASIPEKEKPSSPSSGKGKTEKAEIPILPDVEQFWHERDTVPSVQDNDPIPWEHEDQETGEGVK
A number is an active result; . = inactive.

SMILES	TEAD-YAP inh	FBW7 activator	MITF primary	GPR151 activ
CCN(CC)CCN(C)Cc1ccc(SC)cc1	.	.	.	.
CCOC(=O)CSc1nc2c(sc(=S)n2Cc2ccccc2)c(=O)n1-c1cccc(Cl)c1	.	.	.	.
CCOC(=O)C(C#N)C(=O)c1ccc(F)c(F)c1 (configuration not stated)	.	.	.	.
Cc1sc(NC(=O)CN(C(=O)c2ccccc2)C2CCCCC2)c(C(N)=O)c1C	36	.	.	.
COc1ccc(NS(=O)(=O)c2ccc(Oc3ccccc3OC)cc2)cc1	33	.	.	.
Cc1ccc(-c2nc(-c3ccccn3)no2)cc1Cl	84	.	.	.
CC(=O)Nc1ccc(-c2nc3cccnc3s2)cc1	47	.	.	.
CC(=O)Nc1ccccc1NS(=O)(=O)c1ccc2ccccc2c1	52.8	.	.	.
COCc1nc(Cn2cnc3cc(C)c(C)cc32)no1	.	.	.	.
O=C(NC1(C(F)(F)F)NC(=O)N(c2ccc(F)cc2)C1=O)c1ccc(F)cc1 (configuration not stated)	.	.	.	.
O=C(NNC(=O)c1nn(-c2ccc(Cl)cc2)cc1O)c1ccccc1F	.	.	.	.
O=C1CCCN1CCCNc1nc(Nc2ccccc2)nc2c1ncn2-c1ccccc1	39	.	.	.
CCOC(=O)C1=C(C)NC(C)=C(C(=O)OCC)C1c1cn(-c2ccccc2)nc1-c1ccccc1	.	.	.	.
CCn1c(=O)n(CC(=O)Nc2ccccc2OC)c(=O)c2ccccc21	.	.	.	.
O=C(Nc1ccc2c(c1)OCO2)c1ccccc1SCC(=O)N1CCc2ccccc21	36	.	.	.
O=C(O)c1cccc(-n2c(/C=C\c3ccc(F)c(F)c3)nc3ccccc3c2=O)c1	.	.	.	.
Cc1cccc(Cn2c(NCCN(C)C)nc3c2c(=O)[nH]c(=O)n3C)c1	.	.	.	.
COc1ccc(C(=O)Oc2ccc3c(c2)O/C(=C\c2ccncc2)C3=O)cc1OC	.	.	.	.
O=C1OC(c2ccc(Cl)c([N+](=O)[O-])c2)=N/C1=C\c1cccc(F)c1	.	2.0	.	.
C=CCn1c(C)cc(C2=NNC(=Nc3ccccc3OC)SC2)c1C	72	.	.	.
CN1C(=O)c2cc(Br)c(N)c(Br)c2C1=O	.	.	.	.
CC1=NNc2c([N+](=O)[O-])nc(C)n2C1	.	.	.	.
O=C(O)c1ccc(N=c2oc3cc(O)ccc3cc2C(=O)Nc2ccccc2)cc1	.	.	.	.
COc1ccccc1NC(=O)Cn1c(C)cc(=O)c2ccccc21	64	.	.	.
COc1cccc(CN2CCc3nc(-c4ccccn4)nc(N4CCCC4)c3C2)c1	41	.	.	.
SMILES	TEAD-YAP inh	FBW7 activator	MITF primary	GPR151 activ
CCc1ccc(C2=CC(c3ccc(OC)c(OC)c3OC)n3ncnc3N2)cc1 (configuration not stated)	47	.	.	.
COc1ccc(O)c(/C=N/NC(=O)c2ccc(NC(=O)c3ccc(Cl)cc3)cc2)c1	.	.	.	.
CCOC(=O)Nc1cccc(NC(=O)c2cccc3ccccc23)c1	.	.	.	.
CCOc1ccccc1C(=O)N/N=C/c1cc([N+](=O)[O-])cc(OC)c1O	.	.	.	.
c1ccc(CN2CCC(Nc3nc(Nc4ccc(-n5ccnc5)cc4)nc4c3ncn4-c3ccsc3)CC2)cc1	42.3	.	.	.
CC(C)NC(=O)c1cccc2nc3ccccc3nc12	.	.	.	.
CCn1ncc(Cl)c1C(=O)Nc1cc(Cl)ccc1Cl	.	1.9	.	.
COc1cc(/C=C2\C(=O)N(c3cccc(C(=O)O)c3)N=C2C)c(Br)cc1O	.	.	62	.
COc1cccc(Nc2nc(N3CCN(c4cccc(Cl)c4)CC3)nc3c2cnn3C)c1	.	.	.	.
CCOc1ccc(NC(=O)COc2c(C)cccc2C)cc1	.	.	.	.
CCOC(=O)CC1COCCN1Cc1cn[nH]c1-c1ccc2cc(OC)ccc2c1 (configuration not stated)	46	.	.	.
CC1=C(C(=O)OC(C)C)C(c2cccc(Oc3ccccc3)c2)C(C(=O)OC(C)C)=C(C)N1	.	.	.	.
Nc1nonc1C(=O)N1CCN(c2ccc([N+](=O)[O-])cc2)CC1	.	.	.	.
C#CCn1c(CCNC(C)=O)nc2ccccc21	.	.	.	.
COc1ccc(-c2cc(O)cc(O)c2)cc1	34	.	.	.
CCC(=O)Nc1sc2c(c1-c1nc3ccccc3s1)CCN(CC)C2	54	.	.	.
COc1cc(/C=C2/C=C(c3ccc(C)cc3)OC2=O)ccc1O	65	.	.	.
N#Cc1ccc(C(=O)C(=O)c2ccccc2)cc1C#N	.	.	.	.
CCCCCCCC(=O)Nc1ccc(C(=O)Nc2ccc(O)c(C(=O)O)c2)cc1	.	4.1	.	.
CC(C)(C)NS(=O)(=O)c1ccc(NC(=O)COc2ccc3ccccc3c2)cc1	.	.	.	.
COc1cccc(/C=N/NC(=O)c2cc(-c3cccc([N+](=O)[O-])c3)n[nH]2)c1O	72	.	.	.
CCCC(=O)NC(c1cccs1)c1ccc2cccnc2c1O (configuration not stated)	86.3	.	.	.
CC1=NN(c2cccc(C(=O)O)c2)C(=O)/C1=C\c1ccccc1O	.	.	57	.
O=C(O)c1ccc2c(c1)NC(=O)c1ccccc1S2(=O)=O	.	1.9	.	.
OC(COc1ccccc1Cl)CN1CCN(c2ccccc2F)CC1 (configuration not stated)	.	.	.	.
SMILES	TEAD-YAP inh	FBW7 activator	MITF primary	GPR151 activ
COc1ccc(CN2CCN(S(=O)(=O)c3ccc(NC(C)=O)cc3)CC2)cc1OCc1ccccc1	35	.	.	.
Cc1nc2ncccn2c1-c1csc(Nc2cccc(Cl)c2C)n1	38	.	.	.
COc1ccc(N2CCN(C(=O)c3ccc(S(=O)(=O)N4CCCCC4)cc3)CC2)nn1	.	.	.	.
COc1ccc(NC(=O)C(Cc2c[nH]c3ccccc23)NC(=O)c2ccccc2)cc1 (configuration not stated)	62	.	.	.
CC(C)n1cnc2c(NCc3nc4ccccc4[nH]3)nc(-c3ccc(C(N)=O)cc3)nc21	77	.	.	.
O=S(=O)(O)CCC[n+]1ccc(/C=C/c2c[nH]c3ccc(Br)cc23)cc1	.	.	.	.
CC(=O)c1cccc(NC(=O)CCCOc2ccc(Cl)cc2Cl)c1	.	.	.	.
CCc1ccc(NC(=O)COC(=O)c2cc(=O)c3cc(F)ccc3o2)cc1	.	2.8	.	.
COc1ccc(N2CCN(Cc3ccsc3)CC2)cc1	.	.	67	.
CC(C(=O)Nc1ccc(Br)cc1F)N1Cc2ccccc2C1=O (configuration not stated)	.	.	.	.
CC1CCCN(C(=O)c2cn(C)c(=O)c3c2c2ccccc2n3C)C1 (configuration not stated)	.	.	.	.
CCc1ccc(C2=CC(c3cccc(OC)c3)n3ncnc3N2)cc1 (configuration not stated)	.	.	.	.
COc1ccc(Cl)cc1NC(=O)n1cc(C)cn1	.	.	.	.
